In PubChem BioAssay (EPA / NIEHS):
The source made the active and inactive calls. Rule for the calls: active = hit-call score of the fitted dose curve at least 0.9, where 1 is the maximum; inactive = score below 0.9.

Legend:
Settings in all cases: mRNA level, 48 h; actives raise or lower the signal
[1] = read-out: Cytochrome P450 3A4 (Homo sapiens) (UniProt P08684); assay: LTEA_HepaRG_CYP3A4: Life Technologies and Expression Analysis (LTEA) Assay for CYP3A4 using HepaRG (AID 2283487)
How it was run: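 HepaRG, 48 h exposure, 8-pt CRC from 100 uM (half-log), 0.5% DMSO, duplicates; serum-free induction medium. Readout: CYP3A4 mRNA, qRT-PCR, ACTB/GAPDH/POLR2A normalization. Bidirectional fit vs DMSO.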

[2] = read-out: DNA damage-inducible transcript 3 (DDIT3), DDIT3 (gene 1649); assay: LTEA_HepaRG_DDIT3: Life Technologies and Expression Analysis (LTEA) Assay for DNA damage-inducible transcript 3 (DDIT3) using HepaRG (AID 2283488)
How it was run: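 qRT-PCR readout (Fluidigm TaqMan), housekeeping-normalized to ACTB, GAPDH, POLR2A. HepaRG cells, 48 h exposure, 8-point half-log series from 100 uM in 0.5% DMSO, duplicates. Gain or loss of signal fitted against DMSO baseline.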

[3] = read-out: Pro-epidermal growth factor (Homo sapiens) (UniProt P01133); assay: LTEA_HepaRG_EGF: Life Technologies and Expression Analysis (LTEA) Assay for Epidermal growth factor (EGF) using HepaRG (AID 2283489)
How it was run: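 EGF transcript measured by Fluidigm TaqMan qRT-PCR with three housekeeping genes for normalization, 48 h after dosing HepaRG cultures in duplicate (top 100 uM, half-log steps, 0.5% DMSO vehicle). Gain or loss relative to DMSO fitted.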

[4] = read-out: Early growth response protein 1 (EGR1) transcription factor, EGR1 (gene 1958); assay: LTEA_HepaRG_EGR1: Life Technologies and Expression Analysis (LTEA) Assay for Early growth response protein 1 (EGR1) transcription factor using HepaRG (AID 2283490)
How it was run: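 EGR1 transcript levels quantified by qRT-PCR (Fluidigm arrays) against three housekeeping genes after 48 h chemical exposure of HepaRG cells. Eight-point half-log series topping at 100 uM, 0.5% DMSO vehicle, analyzed for gain or loss.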

[5] = read-out: Ezrin (EZR), EZR (gene 7430); assay: LTEA_HepaRG_EZR: Life Technologies and Expression Analysis (LTEA) Assay for Ezrin (EZR) using HepaRG (AID 2283491)
How it was run: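 Read-out is EZR transcript level by qRT-PCR, normalized to three housekeeping genes and fitted bidirectionally against the DMSO control. Human HepaRG cells received test chemicals for 48 h at eight half-log concentrations up to 100 uM in 0.5% DMSO.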

[6] = read-out: Cytochrome P450 3A7 (Homo sapiens) (UniProt P24462); assay: LTEA_HepaRG_CYP3A7: Life Technologies and Expression Analysis (LTEA) Assay for CYP3A7 using HepaRG (AID 2283492)
How it was run: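 CYP3A7 transcript measured by qRT-PCR (ACTB, GAPDH, POLR2A normalization) after 48 h chemical exposure of HepaRG cells in duplicate. Eight half-log concentrations, maximum 100 uM, 0.5% DMSO vehicle; bidirectional curve fitting against DMSO baseline.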

[7] = read-out: CYP3A5 (gene 1577); assay: LTEA_HepaRG_CYP3A5: Life Technologies and Expression Analysis (LTEA) Assay for CYP3A5 using HepaRG (AID 2283493)
How it was run: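 qRT-PCR read-out: CYP3A5 transcript in HepaRG lysates, housekeeping-normalized (ACTB/GAPDH/POLR2A), fitted bidirectionally against 0.5% DMSO baseline. Exposure 48 h, eight half-log concentrations up to 100 uM, duplicates.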

[8] = read-out: Fatty Acid-Binding Protein 1 (FABP1), FABP1 (gene 2168); assay: LTEA_HepaRG_FABP1: Life Technologies and Expression Analysis (LTEA) Assay for Fatty Acid-Binding Protein 1 (FABP1) using HepaRG (AID 2283494)
How it was run: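 FABP1 expression by TaqMan qRT-PCR, normalised to three housekeeping genes, in HepaRG cells after 48 h chemical treatment. Eight-point half-log series topping at 100 uM in 0.5% DMSO, duplicates; gain or loss fitted relative to vehicle.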

[9] = read-out: Cytochrome P450 4A22 (Homo sapiens) (UniProt Q5TCH4); assay: LTEA_HepaRG_CYP4A22: Life Technologies and Expression Analysis (LTEA) Assay for Cytochrome P450 4A22 (CYP4A22) using HepaRG (AID 2283495)
How it was run: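 Gene expression measured by qRT-PCR against three housekeeping genes (ACTB, GAPDH, POLR2A), with gain or loss fitted relative to 0.5% DMSO vehicle. HepaRG cultures received 48 h chemical treatment, top concentration 100 uM, half-log steps, duplicate wells.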

[10] = read-out: Cytochrome P450 7A1 (Homo sapiens) (UniProt P22680); assay: LTEA_HepaRG_CYP7A1: Life Technologies and Expression Analysis (LTEA) Assay for Cytochrome P450 7A1 (CYP7A1) using HepaRG (AID 2283496)
How it was run: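 Using 0.5% DMSO as vehicle and baseline, chemicals were tested in duplicate over an 8-point range from 100 uM on HepaRG cells for 48 h; qRT-PCR signals were normalised to ACTB, GAPDH and POLR2A.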

[11] = read-out: Glutathione S-Transferase (GSTA2), GSTA2 (gene 2939); assay: LTEA_HepaRG_GSTA2: Life Technologies and Expression Analysis (LTEA) Assay for Glutathione S-Transferase (GSTA2) using HepaRG (AID 2283497)
How it was run: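 GSTA2 transcript levels came from Fluidigm TaqMan qRT-PCR normalized to three housekeeping genes, fitted in both directions against DMSO. HepaRG cultures received chemicals for 48 h in serum-free induction medium (0.5% DMSO), 8 half-log concentrations up to 100 uM, duplicate.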

[12] = read-out: Glutamate-cysteine ligase catalytic (GCLC), GCLC (gene 2729); assay: LTEA_HepaRG_GCLC: Life Technologies and Expression Analysis (LTEA) Assay for Glutamate-cysteine ligase catalytic (GCLC) using HepaRG (AID 2283498)
How it was run: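 Expression by TaqMan qRT-PCR, normalized to three housekeeping genes (ACTB, GAPDH, POLR2A), with up- or down-regulation fitted against DMSO. HepaRG cells dosed in duplicate for 48 h with 8 half-log concentrations up to 100 uM, vehicle 0.5% DMSO.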

[13] = read-out: growth arrest and DNA damage 45 (GADD45G), GADD45G (gene 10912); assay: LTEA_HepaRG_GADD45G: Life Technologies and Expression Analysis (LTEA) Assay for growth arrest and DNA damage 45 (GADD45G) using HepaRG (AID 2283499)
How it was run: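 GADD45G transcript level by qRT-PCR (housekeeping-normalized: ACTB, GAPDH, POLR2A) after 48 h chemical treatment of a single HepaRG lot in serum-free induction medium; eight-point half-log series up to 100 uM in 0.5% DMSO, duplicates, up- or down-regulation scored.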

[14] = read-out: Glutamate-cysteine ligase regulatory (GCLM), GCLM (gene 2730); assay: LTEA_HepaRG_GCLM: Life Technologies and Expression Analysis (LTEA) Assay for Glutamate-cysteine ligase regulatory (GCLM) using HepaRG (AID 2283500)
How it was run: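 HepaRG, 48 h dosing, 100 uM top, half-log x8, 0.5% DMSO vehicle. Readout: GCLM mRNA by TaqMan qRT-PCR, housekeeping-normalized (ACTB/GAPDH/POLR2A). Curves fit bidirectionally vs DMSO baseline.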

[15] = read-out: Glutathione S-transferase M3 (GSTM3), GSTM3 (gene 2947); assay: LTEA_HepaRG_GSTM3: Life Technologies and Expression Analysis (LTEA) Assay for Glutathione S-transferase M3 (GSTM3) using HepaRG (AID 2283501)
How it was run: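 GSTM3 transcript levels came from Fluidigm TaqMan qRT-PCR normalized to three housekeeping genes, fitted in both directions against DMSO. HepaRG cultures received chemicals for 48 h in serum-free induction medium (0.5% DMSO), 8 half-log concentrations up to 100 uM, duplicate.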

[16] = read-out: Heat shock 70 kDa protein 1 (HSPA1A), gene 3303; assay: LTEA_HepaRG_HSPA1A: Life Technologies and Expression Analysis (LTEA) Assay for Heat shock 70 kDa protein 1 (HSPA1A) using HepaRG (AID 2283502)
How it was run: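 HepaRG, 48 h exposure, 8-pt half-log CRC from 100 uM in 0.5% DMSO, duplicates. Readout: TaqMan qRT-PCR of HSPA1A mRNA, housekeeping-normalized (ACTB/GAPDH/POLR2A). Bidirectional fit vs 0.5% DMSO baseline.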

[17] = read-out: Hypoxia-inducible factor 1-alpha (Homo sapiens) (UniProt Q16665); assay: LTEA_HepaRG_HIF1A: Life Technologies and Expression Analysis (LTEA) Assay for Hypoxia-inducible factor 1 (HIF1A) Trancription factor using HepaRG (AID 2283503)
How it was run: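 Gain- or loss-of-signal HIF1A mRNA changes are fitted against a DMSO baseline. HepaRG cultures receive eight concentrations, highest 100 uM, for 48 h in serum-free induction medium with 0.5% DMSO.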

[18] = read-out: 3-Hydroxy-3-Methylglutaryl-CoA Synthase 2 (HMGCS2), HMGCS2 (gene 3158); assay: LTEA_HepaRG_HMGCS2: Life Technologies and Expression Analysis (LTEA) Assay for 3-Hydroxy-3-Methylglutaryl-CoA Synthase 2 (HMGCS2) using HepaRG (AID 2283504)
How it was run: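 Readout is HMGCS2 transcript by qRT-PCR, housekeeping-normalised (ACTB/GAPDH/POLR2A) and fitted bidirectionally against 0.5% DMSO. Differentiated HepaRG cells received chemicals 48 h, duplicate wells, eight half-log concentrations topping at 100 uM.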

[19] = read-out: HGF (gene 3082); assay: LTEA_HepaRG_HGF: Life Technologies and Expression Analysis (LTEA) Assay for Hepatocyte Growth Facto (HGF) using HepaRG (AID 2283505)
How it was run: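 HGF transcript was quantified by TaqMan qRT-PCR against three housekeeping genes after 48 h treatment of HepaRG cells. Exposure ran in duplicate over eight half-log steps topping at 100 uM in 0.5% DMSO vehicle.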

[20] = read-out: CYP4A11 (gene 1579); assay: LTEA_HepaRG_CYP4A11: Life Technologies and Expression Analysis (LTEA) Assay for CYP4A11 using HepaRG (AID 2283486)
How it was run: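 Readout is CYP4A11 transcript level by qRT-PCR, normalized to three housekeeping genes and fitted bidirectionally against 0.5% DMSO. Human HepaRG cells were treated 48 h, in duplicate, with an 8-point half-log series topping at 100 uM.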

Measured: AC50

Chain of Cytochrome P450 3A4 (Homo sapiens) (P08684 whole entry, looked up): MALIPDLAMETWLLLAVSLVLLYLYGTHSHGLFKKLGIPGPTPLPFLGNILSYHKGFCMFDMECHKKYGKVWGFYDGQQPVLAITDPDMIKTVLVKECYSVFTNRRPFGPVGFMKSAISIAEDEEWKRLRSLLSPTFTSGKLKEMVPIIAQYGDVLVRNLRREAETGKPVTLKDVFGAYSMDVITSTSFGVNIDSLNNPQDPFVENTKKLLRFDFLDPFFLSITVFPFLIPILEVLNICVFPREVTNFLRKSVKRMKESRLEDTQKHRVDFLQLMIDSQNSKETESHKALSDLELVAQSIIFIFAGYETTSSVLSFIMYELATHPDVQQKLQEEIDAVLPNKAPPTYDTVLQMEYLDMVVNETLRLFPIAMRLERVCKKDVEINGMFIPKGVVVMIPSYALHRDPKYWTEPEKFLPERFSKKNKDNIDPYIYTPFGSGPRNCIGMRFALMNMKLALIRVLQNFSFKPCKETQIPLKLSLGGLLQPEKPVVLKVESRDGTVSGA
Chain of Hypoxia-inducible factor 1-alpha (Homo sapiens) (Q16665 whole entry, looked up): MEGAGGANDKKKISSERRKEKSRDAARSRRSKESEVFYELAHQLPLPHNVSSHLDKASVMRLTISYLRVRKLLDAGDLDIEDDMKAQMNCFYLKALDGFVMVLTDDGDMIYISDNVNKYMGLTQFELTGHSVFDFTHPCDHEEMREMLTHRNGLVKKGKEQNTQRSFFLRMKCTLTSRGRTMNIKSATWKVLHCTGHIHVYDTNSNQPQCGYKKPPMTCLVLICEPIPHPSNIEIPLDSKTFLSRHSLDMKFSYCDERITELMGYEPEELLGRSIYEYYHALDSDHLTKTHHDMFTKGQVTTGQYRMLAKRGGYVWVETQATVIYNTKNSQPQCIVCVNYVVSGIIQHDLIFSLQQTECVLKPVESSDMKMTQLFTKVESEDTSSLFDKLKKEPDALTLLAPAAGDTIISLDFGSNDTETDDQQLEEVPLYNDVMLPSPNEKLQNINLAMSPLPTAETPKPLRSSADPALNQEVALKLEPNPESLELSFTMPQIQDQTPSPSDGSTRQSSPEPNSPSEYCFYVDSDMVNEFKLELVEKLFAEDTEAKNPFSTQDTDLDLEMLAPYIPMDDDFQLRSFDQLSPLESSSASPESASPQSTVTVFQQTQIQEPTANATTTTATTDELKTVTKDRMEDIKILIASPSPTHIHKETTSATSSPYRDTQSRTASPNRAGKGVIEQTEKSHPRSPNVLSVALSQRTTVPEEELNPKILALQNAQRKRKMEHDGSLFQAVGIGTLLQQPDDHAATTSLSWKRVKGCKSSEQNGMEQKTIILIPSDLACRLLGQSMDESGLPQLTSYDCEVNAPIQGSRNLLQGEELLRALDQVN
Chain of Cytochrome P450 3A7 (Homo sapiens) (P24462 whole entry, looked up): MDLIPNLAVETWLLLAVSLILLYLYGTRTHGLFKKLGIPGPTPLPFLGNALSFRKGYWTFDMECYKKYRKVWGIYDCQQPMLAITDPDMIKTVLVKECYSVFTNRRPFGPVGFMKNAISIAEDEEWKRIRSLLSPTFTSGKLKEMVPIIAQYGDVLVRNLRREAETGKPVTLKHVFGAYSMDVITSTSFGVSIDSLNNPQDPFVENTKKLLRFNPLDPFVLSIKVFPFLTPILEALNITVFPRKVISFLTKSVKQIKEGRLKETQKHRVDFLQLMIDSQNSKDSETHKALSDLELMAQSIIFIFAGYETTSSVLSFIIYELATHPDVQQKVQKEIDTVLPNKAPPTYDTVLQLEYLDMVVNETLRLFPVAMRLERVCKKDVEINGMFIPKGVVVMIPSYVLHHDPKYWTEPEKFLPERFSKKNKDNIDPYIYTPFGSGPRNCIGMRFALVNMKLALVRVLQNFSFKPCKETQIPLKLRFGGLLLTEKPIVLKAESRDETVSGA

C1CC2OC2CC1C1CO1 (centres undefined)
not listed: [20]
inactive: all other assays above

CCOP(=S)(OCC)SCSC(C)(C)C
active: [6] 16.5 µM | [7] 2.83 µM | [8] 50 µM | [10] 16.3 µM | [18] 14.7 µM
not listed: [5]
inactive: all other assays above

CC#Cc1cc(C)nc(Nc2ccccc2)n1
inactive: [2] | [3] | [4] | [5] | [13] | [16] | [17]
active: [20] 1.1 µM | [1] 28.2 µM | [6] 41.6 µM | [7] 15.6 µM | [8] 13.7 µM | [9] 1.05 µM | [10] 13.8 µM | [11] 28 µM | [12] 32.8 µM | [14] 50 µM | [15] 14.5 µM | [18] 32.5 µM | [19] 50 µM

CC1=C2C[C@H]3[C@@H](CC=C4C[C@@H](O)CC[C@@]43C)[C@@H]2CC[C@]12O[C@@H]1C[C@H](C)CN[C@H]1[C@H]2C
not listed: [14] | [20]
inactive: all other assays above

Cc1cc(-c2ccc(N)c(C)c2)ccc1N
active: [8] 24.9 µM | [10] 9.92 µM | [13] 26 µM | [18] 19.3 µM
not listed: [14] | [20]
inactive: all other assays above
